# Rab9 prom act: activators of Rab9 promoter; Huh7 Rab9 promoter-luciferase reporter, luminescence, 24 h; Potency, µM (series often up to 9.22 µM), for inactives: top-dose activation, negative = inhibition, usual class: activators; actives 2.8% (n = 320,000); AID 485297; note: % of control where 0% means no effect; nearly all actives have a fitted effect of over 60% in size
#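 Quantitative HTS format; Huh7 Rab9-luciferase reporter cells (1500/well) receive compound 2 h post-plating, incubate 24 h at 37 °C, then get luciferase reagent for 10 min before luminescence reading.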
# SMN2 splice enh: enhancers of SMN2 splice variant expression; actives 2.8% (n = 210,000); Potency, µM (top dose mostly 46.1 µM), without a hit: at the top dose activity change, positive = activation, most hits filed as activators; HEK293 SMN2-luciferase splicing reporter, luminescence, 30-36 h; AID 1458; note: % of control where 0% means no effect; nearly all actives have a fitted effect of over 55% in size
#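 HEK293 cells carry an SMN2 minigene-luciferase reporter in which exon 7 inclusion puts luciferase in frame. Cells were seeded at 2000 cells/well, attached for 10-12 hours, then exposed to compounds for 30-36 hours at 37C before ONE-Glo luminescence.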
# NPC1 prom act: activators of NPC1 promoter; Potency, µM (highest dose often 9.22 µM), for inactives: at the highest dose activation, most hits filed as activators; Huh7 NPC1 promoter luciferase reporter, 24 h; actives 2.4% (n = 320,000); note: % of control where 0% means no effect; nearly all actives have a fitted effect of over 60% in size
#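 Huh7 reporter cells (NPC1 promoter driving luciferase) are dosed with compound for 24 h at 37 °C, 5% CO2; luciferase detection reagent is then added and luminescence measured after 10 min at ambient temperature.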
# KinaseGlo FLuc: Kinase-Glo luciferase inhibition (counter-screen). Q27757. Kinase-Glo luciferase, ATP luminescence, 8 min. Potency, µM (titrated, usually from 38.3 µM), for inactives: top-dose activity change, negative = inhibition, usual class: inhibitors. actives 0.28% (n = 200,000); note: % is set by controls: 0 for no effect and ±100 for the full control effect; nearly all actives have a fitted effect of over 60% in size
#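 Recombinant Kinase-Glo luciferase, 10 uM ATP (linear range), luciferin; imidazole pH 7.2 / KCl / MgCl2 / Tween / BSA buffer; 8 min RT; luminescence.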
# ELG1 genotoxic: genotoxicity induction in ELG1-luciferase HEK293T cells; HEK293T ELG1-luciferase reporter, luminescence, 16 h; Potency, µM (highest dose often 46 µM), for inactives: at the highest dose activity change, positive = activation, usual class: activators; actives 1.3% (n = 330,000); note: % of control where 0% means no effect; nearly all actives have a fitted effect of over 60% in size
#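 HEK293T cells expressing luciferase-tagged ELG1 were exposed to compound or DMSO vehicle for 16 hr at 37 °C and 5% CO2. Luciferase activity was then measured with ONE-Glo after 30 min at room temperature.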
# FLuc counter: inhibits or activates purified firefly luciferase, miR-21 counter-screen; P08659; purified FLuc, Km substrates, luminescence inhibition; Potency, µM (titrated, usually from 57.5 µM), for inactives: top-dose activity change, negative = inhibition, hits mostly inhibitors; actives 6.9% (n = 360,000); AID 588342;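 note: plate controls were vehicle for no effect and reference inhibitor for full effect; nearly all actives have a fitted effect of over 55% in size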
# Target sequence (P08659 whole entry, looked up): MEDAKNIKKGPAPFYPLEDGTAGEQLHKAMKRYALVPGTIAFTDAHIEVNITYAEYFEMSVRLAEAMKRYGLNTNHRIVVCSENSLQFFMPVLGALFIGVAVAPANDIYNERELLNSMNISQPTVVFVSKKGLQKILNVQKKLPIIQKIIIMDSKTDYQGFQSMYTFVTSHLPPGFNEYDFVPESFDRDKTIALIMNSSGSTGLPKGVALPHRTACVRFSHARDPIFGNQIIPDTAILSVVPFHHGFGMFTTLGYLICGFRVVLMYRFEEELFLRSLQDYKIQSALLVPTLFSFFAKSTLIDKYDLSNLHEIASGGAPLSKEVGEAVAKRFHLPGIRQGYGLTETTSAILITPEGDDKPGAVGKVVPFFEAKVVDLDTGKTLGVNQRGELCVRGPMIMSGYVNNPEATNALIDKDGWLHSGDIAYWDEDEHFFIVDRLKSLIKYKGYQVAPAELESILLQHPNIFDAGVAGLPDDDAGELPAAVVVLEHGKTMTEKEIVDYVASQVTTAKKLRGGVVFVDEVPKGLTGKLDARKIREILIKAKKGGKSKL
#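 Purified P. pyralis luciferase, 10 nM final, with Km-level 10 uM D-luciferin and 10 uM ATP in 50 mM Tris acetate pH 7.5, 10 mM Mg acetate, 0.01% Tween-20, 0.05% BSA; 6-point qHTS titration about 60 µM downward; luminescence read.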
# The depositor's hits bear a star; ? = inconclusive; nt = not tested or not shown; [ ] = another dose, or the depositor's remark. An excerpt weighted towards active compounds, which were near 7.3% of everything screened. Calls come from the whole dose curve; as a rule, active = well fitted curve in the direction sought with a large enough effect; inconclusive = small, poorly fitted or top-dose-only effect, or another doubt; inactive = no such curve, though single readings can be large; an effect the other way counts as inactive or inconclusive. Potency is the fitted concentration of half-maximal effect.
SMILES,Rab9 prom act,SMN2 splice enh,NPC1 prom act,KinaseGlo FLuc,ELG1 genotoxic,FLuc counter
O=C1c2ccccc2CCc2ccc(Br)cc21,-1.8%,nt,-0.4%,nt,5.5%,?
COc1ccc2ccccc2c1C(=O)/C=C\c1ccoc1,2.6%,-8.4%,-6.4%,-5.8%,0.1%,26.9µM*
FC(F)(F)c1ccc(NC(=S)NC2CCCCC2)cc1,22.6%,15.8µM*,8.2%,-0.5%,-13.1%,?
CC1CC(C)CN(c2ncnc3c2cnn3Cc2ccc(Cl)cc2)C1 (stereo unspecified),-8.9%,5.1%,1.7%,-0.6%,0.0%,-0.4%
Cc1ccc(-c2csc(NC(=O)c3ccc(Br)cc3)c2C(=O)O)cc1,3.55µM*,nt,2.51µM*,nt,1.9%,12µM*
CCOC(=O)C1=C(C)N(c2ccccc2)C(=O)/C1=C\c1ccc(O)c(OC)c1,0.8%,nt,-3.6%,nt,0.4%,?
CS(=O)(=O)c1ccc2nc(NC(=O)c3ccc(NS(=O)(=O)c4cccc([N+](=O)[O-])c4)cc3)sc2c1,11.5%,nt,-3.0%,nt,-1.0%,10.7µM*
CC1(C)CC(=O)C=C(NNC(=O)c2ccccc2O)C1,3.16µM*,17.8µM*,?,?,17.4%,0.849µM*
Fc1cccc(F)c1CSc1nc2ccccc2[nH]1,1µM*,10µM*,1.41µM*,-6.8%,?,?
COc1ccc(C2c3[nH]c4ccccc4c3CCN2Cc2cccn2-c2ncccn2)cc1C (stereo unspecified),-9.2%,nt,7.8%,-1.8%,-5.4%,-18.8%
COc1ccc(NC2=Nc3cccc4cccc2c34)cc1,-1.9%,-10.8%[1.84 µM],-1.8%,-0.5%,10.8%,13.5µM*
CCC(=O)N1CCc2cc(CNS(=O)(=O)c3cc(Cl)ccc3OC)ccc21,nt,nt,nt,nt,nt,-1.8%
Cc1cccc(N2CCN(C(=O)c3sc4nc5n(c(=O)c4c3C)CCC5)CC2C)c1 (stereo unspecified),nt,nt,nt,nt,nt,-2.1%
O=C(CN1C(=O)S/C(=C/c2ccncc2)C1=O)N1CCOCC1,-0.5%,6.3%,1.5%,2.6%,-0.5%,-3.2%
COc1ccc(C(=O)O/N=C(\C)c2nccs2)cc1,15.0%,nt,-2.1%,12.6µM*,1.3%,0.477µM*
NC(=O)c1c(NC(=O)c2cc(-c3ccc(F)cc3)on2)sc2c1CCCC2,nt,3.6%,nt,nt,nt,-18.1%
CC(C)(C)C1CCc2c(sc(NC(=O)CCC(=O)O)c2C(=O)Nc2ccccc2C(F)(F)F)C1 (stereo unspecified),nt,-2.3%,nt,nt,nt,?
O=C(Nc1cccc(O)c1)c1cc(-c2ccccc2Cl)on1,18.8%,nt,?,nt,?,0.379µM*
CCCCCCc1c(C)c2ccc(OCC(=O)N3CCC[C@H]3C(=O)O)c(C)c2oc1=O,-9.8%,nt,-0.3%,nt,1.0%,16.9µM*
CCCn1cnc2cc(NCc3ccc(Br)cc3)ccc21,3.55µM*,nt,?,nt,?,10.7µM*
COc1cc(/C=C/[N+](=O)[O-])ccc1OCc1cccc(C(=O)O)c1,1.26µM*,1.26µM*,1µM*,-6.5%,?,0.213µM*
CCN(CC)c1ccc(CNc2ccc3c(c2)ncn3CC)cc1,2.2%,nt,1.2%,nt,3.3%,-5.0%
CCOc1c(Nc2ccc(C(C)C)cc2)c(=O)c1=O,0.7%,nt,-2.3%,nt,1.3%,13.5µM*
COc1cccc(Cn2c(CNC(=O)Cc3cccc(C)c3)nc3cccnc32)c1,nt,nt,nt,nt,nt,-4.0%
CC(C)COc1ccc(-c2nnc(-c3ccncc3)o2)cc1,0.631µM*,19.1%,1.12µM*,-4.1%,14.6%,3.38µM*
SMILES,Rab9 prom act,SMN2 splice enh,NPC1 prom act,KinaseGlo FLuc,ELG1 genotoxic,FLuc counter
CSc1nn(Cc2ccccc2C)c(NC(C)=O)c1S(=O)(=O)c1ccc(C)cc1,nt,nt,nt,nt,nt,2.1%
Cc1ccc2scc(N3CCC(C)CC3)c(=O)c2c1,nt,nt,nt,nt,nt,1.2µM*
COC(=O)c1ccc(OC(=O)c2ccccc2F)cc1,-2.2%,-4.0%,0.7%,-3.2%,1.7%,13.5µM*
Cc1ccc(NC(=O)Nc2nnc(N(C)Cc3ccccc3)s2)cc1,nt,nt,nt,nt,nt,-9.1%
O=C(Nc1cccc(NC(=O)c2ccc(-c3ccc(Br)cc3)o2)c1)c1ccco1,19.2%,17.1%,18.7%,1.5%,-7.1%,2.69µM*
CN(C)c1ccc(N=Cc2nc(-c3ccccc3)oc2OC(=O)c2cccc(Br)c2)cc1,27.8%,15.8µM*,?,0.4%,?,?
CCc1nnc(NC(=O)CSc2ccc(-c3nc4ccc(C)cc4[nH]3)cn2)s1,3.16µM*,nt,2.82µM*,nt,13µM*,1.69µM*
CCC(=O)n1nc(-c2ccc(Cl)cc2)nc1NCc1ccccc1,?,11.1%,17.7%,-0.2%,20.6µM*,-1.8%
N#Cc1ccccc1CSc1nnc(-c2ccccc2)o1,nt,11.2µM*,nt,nt,nt,3.79µM*
O=C(CN1CCCN(S(=O)(=O)c2ccc(Br)cc2)CC1)Nc1cccc(C(F)(F)F)c1,nt,-44.7%,nt,nt,nt,-0.7%
COc1cccc(-c2nnc3sc(-c4ccco4)nn23)c1,2.82µM*,19.6%,4.47µM*,-3.7%,?,?
CCOC(=O)c1ccc(NC(=O)c2c(-c3c(F)cccc3Cl)noc2C)cc1,nt,5.8%,nt,nt,nt,3.8%
COc1ccc(-c2noc(-c3cc4ccccc4oc3=O)n2)cc1,3.6%,15.2%,7.2%,-5.8%,-1.6%,-12.7%
O=C(Nc1ccc(N2CCOCC2)c(Cl)c1)c1cccnc1,25.0%,?,25.6%,-0.5%,20.6µM*,?
C[C@]12CC[C@H]3c4ccc(O)cc4CC[C@@H]3[C@H]1CC[C@@H]2OC(=O)CCc1ccccc1,nt,6.1%[9.22 µM],nt,-9.1%[7.66 µM],nt,nt
CC(Cc1ccccc1)NC(=O)c1ccc([N+](=O)[O-])cc1 (stereo unspecified),1.78µM*,14.1µM*,2.82µM*,-0.3%,?,12µM*
Cc1nc2cc(NC(=O)c3ccc(Cl)cc3)ccc2n1C,0.282µM*,nt,0.282µM*,nt,1.03µM*,4.26µM*
O=C(NC(Cc1c[nH]c2ccccc12)C(=O)N/N=C/c1cccc2ccccc12)c1cccs1 (stereo unspecified),-0.2%,6.4%,-1.3%,2.9%,-4.5%,2.1%
CC(=O)O[C@H](C(=O)O[C@@H]1C[C@@H](CCC[C@H]2O[C@H](C(=O)OC(C)C)CC[C@@H]2C)O[C@@H](CC#N)C1)c1ccccc1,nt,6.7%,nt,1.9%,nt,nt
O=C(Cc1ccc(Cl)cc1)N/N=C1\CCCc2ccccc21,-6.3%,-21.4%,-6.4%,-1.9%,-4.4%,-3.1%
O=C(NCc1ccc(F)cc1)c1cccs1,3.8%,nt,1.4%,nt,-0.9%,2.8%
Cc1cccc(N2C(S)=C(C#N)C(=O)NC23CCCCC3)c1,-11.2%,-7.7%,0.9%,1.5%,1.9%,?

# Screening data (PubChem)
